Each compound was assayed against T1, Muscle, skeletal receptor tyrosine-protein kinase (Homo sapiens) (UniProt O15146). Conditions: at 0.1 µM.
T1 sequence (whole entry): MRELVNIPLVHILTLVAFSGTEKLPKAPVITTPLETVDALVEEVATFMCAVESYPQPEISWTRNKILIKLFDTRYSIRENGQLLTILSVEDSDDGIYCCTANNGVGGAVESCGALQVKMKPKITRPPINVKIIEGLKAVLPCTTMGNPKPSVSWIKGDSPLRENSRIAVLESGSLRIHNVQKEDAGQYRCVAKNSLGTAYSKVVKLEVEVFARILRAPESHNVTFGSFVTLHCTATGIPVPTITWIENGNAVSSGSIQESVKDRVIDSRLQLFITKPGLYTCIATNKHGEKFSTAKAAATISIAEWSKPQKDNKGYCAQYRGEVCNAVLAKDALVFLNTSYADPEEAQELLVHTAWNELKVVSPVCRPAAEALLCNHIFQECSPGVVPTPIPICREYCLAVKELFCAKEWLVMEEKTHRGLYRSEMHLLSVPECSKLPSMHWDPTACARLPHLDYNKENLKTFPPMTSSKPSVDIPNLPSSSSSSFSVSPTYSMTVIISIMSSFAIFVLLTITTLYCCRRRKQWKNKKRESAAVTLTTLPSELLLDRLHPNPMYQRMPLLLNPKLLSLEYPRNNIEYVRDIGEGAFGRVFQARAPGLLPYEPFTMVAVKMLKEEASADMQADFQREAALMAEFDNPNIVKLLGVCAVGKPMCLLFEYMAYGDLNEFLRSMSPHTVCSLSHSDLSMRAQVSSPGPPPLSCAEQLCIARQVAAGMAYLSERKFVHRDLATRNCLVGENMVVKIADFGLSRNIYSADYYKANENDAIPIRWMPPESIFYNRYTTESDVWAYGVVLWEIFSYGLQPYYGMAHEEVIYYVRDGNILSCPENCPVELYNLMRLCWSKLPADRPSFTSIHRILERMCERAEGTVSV
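Further: values are mean inhibition of MuSK from the GSK PKIS kinase screening panel.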

Point of comparison: `Cc1cc(-c2ccccn2)cc(C)c1/C=C/c1cncc(-c2nn[nH]n2)c1`, inhibition 3.02%. Against it:
- COc1cccc(-n2ncc3c(N/N=C/c4ccc(C)cc4)ncnc32)c1 — higher, 6.89%
- COc1cc2ncnc(Nc3ccc4c(cnn4Cc4ccccc4)c3)c2cc1OC — higher, 3.2%
- Cc1ccc(NC(=O)CC2CC2)cc1-c1ccc(C(=O)NCC2CC2)cc1 — lower, 2.1%
- COc1ccc2ncnc(Nc3ccc(OCc4ccccc4)cc3)c2c1 — lower, 1.31%
- Nc1nccc(-c2c(-c3ccc(F)cc3)ncn2CCCN2CCOCC2)n1 — lower, 0.89%
- CN(C)C(=O)O[C@@H]1CN[C@@H](C#Cc2cc3ncnc(Nc4ccc(OCc5cccc(F)c5)c(Cl)c4)c3s2)C1 — lower, -0.25%
- Cc1cc(O)cc(C)c1/C=C/c1cncc(C(=O)N(C)C)c1 — higher, 8.6%
- CN(C)C(=O)O[C@H]1CN[C@H](C#Cc2cc3ncnc(Nc4ccc(OCc5cccc(F)c5)c(Cl)c4)c3s2)C1 — lower, 2.98%
- Oc1cccc(-c2nc(-c3ccccc3)[nH]c2-c2ccncc2)c1 — higher, 4.05%
- c1ccc(Cc2nc3ccc(Nc4ncnc5ccccc45)cc3[nH]2)cc1 — higher, 3.14%
- CCn1c(-c2nonc2N)nc2ccc(F)cc21 — lower, 2.27%
- Cc1ccc2c(-c3ccnc(Nc4ccc5c(c4)OCCO5)n3)c(-c3ccc(C(F)(F)F)cc3)nn2n1 — lower, -0.62%
- N#Cc1c(NC(=O)c2ccccc2F)sc2c1CCCC2 — lower, 1.84%
- CCOc1nccc2c1nc(-c1nonc1N)n2CC — higher, 3.26%
- Nc1ccc(C#Cc2cncnc2Nc2ccc(OCc3cccc(F)c3)c(Cl)c2)cc1 — lower, -0.05%
- Cc1nc(-c2ccccc2)n2nc(NCCCN3CCOCC3)ncc12 — lower, 1.84%
- CN(c1ccc(NC(=O)Nc2ccc(OC(F)(F)F)cc2)cc1)c1ccnc(Nc2cccc(S(N)(=O)=O)c2)n1 — higher, 8.36%
- COc1ccc(-c2nn3ncccc3c2-c2ccnc(Nc3cccc(C(F)(F)F)c3)n2)cc1 — lower, 2.37%
- COC(=O)c1ccc2c(c1)C(=Cc1cc(Br)c(O)c(Br)c1)C(=O)N2 — lower, 3%
- Cc1ccc2c(-c3ccnc(Nc4cccc(C(F)(F)F)c4)n3)c(-c3ccccc3)nn2n1 — higher, 4.93%
- NS(=O)(=O)c1ccc(Nc2cc(-c3cccc(O)c3)n[nH]2)cc1 — higher, 4.32%
- COc1cc(/C=N/Nc2ncnc3c2cnn3C(C)C)ccc1O — higher, 11.6%
- Cc1ccc2c(c1)/C(=N/Nc1ccc(S(N)(=O)=O)cc1)C(=O)N2 — lower, 2.69%
- OCc1ccc(-c2nc(-c3ccccn3)c(-c3ccc4c(c3)OCO4)[nH]2)cc1 — higher, 3.11%
- CC(C)c1ccc(Nc2nccc(-c3cnn4ncccc34)n2)cc1 — higher, 3.14%
- O=S(=O)(CCOCc1ccc(-c2ccc3ncnc(Nc4ccc(OCc5cccc(F)c5)c(Cl)c4)c3c2)o1)c1ccccc1 — higher, 4.67%
- O=C1Nc2ccccc2/C1=C/Nc1ccc2[nH]c(=O)[nH]c2c1 — higher, 6.75%
- CCCN1CCCC(c2ccc(Nc3nc(Nc4cc(F)ccc4C(N)=O)c4cc[nH]c4n3)c(OC)c2)C1 (stereo not drawn) — higher, 3.6%
- CN(C)c1cc2c(Nc3ccc4c(cnn4Cc4ccccc4)c3)ncnc2cn1 — lower, 1.76%
- CCS(=O)(=O)c1ccc(OC)c(Nc2nccc(N(C)c3ccc4c(C)n[nH]c4c3)n2)c1 — lower, 2.51%
- CCn1c(-c2nonc2N)nc2c(C#CC(C)(C)O)nc(OCCNC)cc21 — lower, 1.71%
- COc1cc(Nc2nccc(-c3cnn4ncccc34)n2)cc(OC)c1 — higher, 6.23%
